Among all 4,000 compounds or so, about 350 (8.8%) were called active.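 Rule for the calls: active = calcium fluorescence ratio at least three times the spread of buffer wells, meaning a non-specific response in parental cells; inactive = the rest.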 The list is a sample of the results.

This test in a line: nonspecific Ca2+ signal without MrgX1 expression – cell-based, Fluo-4 calcium flux, duplicate, agonist mode, counter-screen for MrgX1 agonist project, primary screen (AID 624115). As to conditions: parental HEK293, Fluo-4 calcium fluorescence (FDSS), at 10 µM; hits give high values. For orientation: A change in cytosolic calcium serves as a functional read-out for many receptors and channels.
Regarding `Cc1cccc(NC(=O)C(C)N2C(=O)C3C4CC(C(Br)C4Br)C3C2=O)c1` (configuration not stated), the fluorescence ratio F(max-min)/F0 was 94.8 (active). Then `CN(c1cccc(NC(=O)Nc2ccc(Cl)cc2)c1)S(C)(=O)=O`, with “inactive”. Then `O=C(Nc1ccccc1Cl)N1CCN(c2ccc3nncn3n2)CC1`, with “inactive”; and `CCc1ccc2nc3sc(C(=O)Nc4nnc(CC)s4)c(N)c3cc2c1`, with 47 (active); and `CCCCC(=O)NNC(=S)NC(=O)C(c1ccccc1)c1ccccc1`, with “inactive”. Take `CN1C(CC(=O)Nc2ccc(Br)cc2)c2ccccc2CC1(C)C` (configuration not stated): the fluorescence ratio F(max-min)/F0 result was “inactive”. The result for `Cc1cccn2c(=O)c(/C=C3\SC(=S)N(CC(C)C)C3=O)c(NCCCOC(C)C)nc12` reads “inactive”; that for `O=C(Nc1ccc(Cl)cc1)Nc1ccc(Oc2cccnc2)nc1`, “inactive”; that for `Cc1ccc2c(c1)c1ncnc(N3CCc4ccccc4C3)c1n2C`, “inactive”. Then `COc1ccc(C(=O)NNC(=S)NC(=O)c2ccccc2)cc1`, with 130 (active); and `CCNC(=O)c1c(O)c2cccc3c2n(c1=O)CC3`, with “inactive”.

For `CCCCCCCCCCOC(=O)Cn1c(COc2cccc(OC)c2)[n+](C)c2ccccc21`, the fluorescence ratio F(max-min)/F0 result is “inactive”. Consider `Cc1ccc2cc(/C=N/Nc3ccc(C(=O)O)cc3)c(Cl)nc2c1`, for which the fluorescence ratio F(max-min)/F0 result was “inactive”. Regarding `O=C(CN1CCN(c2ccc(Cl)cc2)CC1)N1CCCC1`, the fluorescence ratio F(max-min)/F0 entry was “inactive”.

For `COC(=O)c1c(NC(=O)c2c(Cl)cnn2C)sc(C)c1C`, the fluorescence ratio F(max-min)/F0 entry is “inactive”.

Consider `Cc1cc(Nc2cc(N3CCN(C)CC3)nc(Sc3ccc(NC(=O)C4CC4)cc3)n2)n[nH]1`, for which the fluorescence ratio F(max-min)/F0 entry was “inactive”. As for `CCOCc1nnc(NC(=O)CCC2CCCCC2)s1`, the fluorescence ratio F(max-min)/F0 result is “inactive”.

With `CC(C)(C)Nc1c(-c2cccs2)nc2ccccn12`, the fluorescence ratio F(max-min)/F0 result is “inactive”. Then `O=C(Cn1c(-c2cncs2)nc2ccccc21)NC1CCCC1`, with “inactive”.

In the case of `NC(=O)c1c(Nc2nc3c(F)cccc3s2)sc2c1CCCC2`, the fluorescence ratio F(max-min)/F0 result was “inactive”. Consider `Cc1nonc1C1CCCN1Cc1nc(-c2ccc(F)cc2F)oc1C` (configuration not stated), for which the fluorescence ratio F(max-min)/F0 entry is “inactive”.

Consider `N=C(N)SCc1cccc2ccccc12`, for which the fluorescence ratio F(max-min)/F0 result was “inactive”. As for `COC(=O)c1ccc(COC(=O)C2CCN(S(=O)(=O)c3c(Cl)cccc3Cl)CC2)o1`, the fluorescence ratio F(max-min)/F0 entry is “inactive”. `CCOC(=O)Cc1csc(SCc2cc(=O)oc3cc(O)ccc23)n1`: the fluorescence ratio F(max-min)/F0 result is “inactive”.

For `Cc1ccc(OC(=O)c2cc3ccccc3o2)cc1`, the fluorescence ratio F(max-min)/F0 result is “inactive”.

With `COc1ccc(S(=O)(=O)N2CCOCC2)c(C)c1C`, the fluorescence ratio F(max-min)/F0 result is “inactive”.

`CC1CCN(S(=O)(=O)c2nnc(NC(=O)COc3ccccc3F)s2)CC1`: the fluorescence ratio F(max-min)/F0 result is “inactive”. Then `O=C1C(Cc2ccc(O)cc2)NC(=S)N1Cc1ccccc1` (configuration not stated), with “inactive”. `COC(=O)c1sccc1NS(=O)(=O)c1ccc(F)cc1F`: the fluorescence ratio F(max-min)/F0 entry was “inactive”. Regarding `Cc1cc(C)cc(NC(=S)NCCc2c[nH]c3ccccc23)c1`, the fluorescence ratio F(max-min)/F0 result is “inactive”.

As to `Cc1cccc(-n2c(Cc3cc(=O)[nH]c(=O)[nH]3)nnc2SC(C)C)c1`, the fluorescence ratio F(max-min)/F0 result was “inactive”. `CC(C)CC(=O)N/C(N)=N/c1nc2ccccc2s1`: the fluorescence ratio F(max-min)/F0 entry is “inactive”. Regarding `O=C(C1CCN(S(=O)(=O)c2cnc[nH]2)CC1)N1CCN(Cc2ccc3c(c2)OCO3)CC1`, the fluorescence ratio F(max-min)/F0 entry is “inactive”. `Cc1ccc2c(C)c(C(=O)N(C)CCC3CCCCO3)oc2c1C` (configuration not stated): the fluorescence ratio F(max-min)/F0 result is “inactive”. Take `Cc1nccn1CCC1CCCCN1C(=O)CCc1nnc(-c2ccsc2)o1` (configuration not stated): the fluorescence ratio F(max-min)/F0 result is “inactive”.

As for `CC(C)CC(=O)NC(=S)NNC(=O)c1cccc([N+](=O)[O-])c1`, the fluorescence ratio F(max-min)/F0 is 53 (active).

For the compound `CCc1cc2c(SCC(=O)Nc3ncc(Cl)c(C)c3Cl)ncnc2s1`, the fluorescence ratio F(max-min)/F0 entry was “inactive”. The result for `CC(=O)N1c2ccc(S(=O)(=O)N3CCCC(C(=O)Nc4cccc(Cl)c4)C3)cc2CC1C` (configuration not stated) reads “inactive”; that for `CC(=O)N(C)c1ccc(NC(=O)C(F)(F)F)cc1`, “inactive”. Then `Cc1c(C)c2c(OCC(=O)N[C@@H](C(=O)O)c3ccccc3)cc3c(c2oc1=O)CCC(C)(C)O3`, with “inactive”; and `Clc1ccc(-c2nc3ccccn3c2CN2CCSCC2)cc1`, with “inactive”. Then `O=C(Oc1ccc(C(=S)N2CCOCC2)cc1)c1ccc(F)cc1`, with “inactive”; and `CC(C)OCCCNc1ncnc2c1[nH]c1ccc(F)cc12`, with “inactive”; and `COc1ccc(S(=O)(=O)N2CCN(C(=O)NC3CCCCC3)CC2)cc1`, with “inactive”. Take `COc1ccc(C(=O)NC(=S)NNC(=O)c2c(-c3ccccc3)noc2C)cc1`: the fluorescence ratio F(max-min)/F0 was 108 (active). The result for `O=C(Nc1nnc(-c2ccccc2)o1)c1cc(-c2cccs2)nc2ccccc12` reads “inactive”; that for `Cc1onc(-c2ccccc2)c1C(=O)NNC(=S)NC(=O)c1ccc(F)cc1`, 123 (active). For `CCOc1ccc(C(=O)NC2CCN(S(=O)(=O)CC)CC2)cc1`, the fluorescence ratio F(max-min)/F0 result is “inactive”. Turning to `Cc1ccc2nc(-c3ccc(NC(=O)CN(C)S(=O)(=O)c4ccccc4)cc3)sc2c1`, the fluorescence ratio F(max-min)/F0 entry is “inactive”.

As for `COc1cc(C)c(C)cc1S(=O)(=O)N1CCCc2ccccc21`, the fluorescence ratio F(max-min)/F0 entry is “inactive”.

Turning to `COc1ccc(NC(=O)c2cc(-c3ccc(C)o3)nc3ccccc23)cc1`, the fluorescence ratio F(max-min)/F0 entry is “inactive”. The result for `O=C(COc1ccc(Cl)cc1)NC(=S)Nc1ccccc1N1CCOCC1` reads “inactive”. The result for `O=C1CCCc2c1nc(-c1cccc(Cl)c1)n2O` reads “inactive”. For `O=C1Cc2ccccc2Sc2ccc(Cl)cc21`, the fluorescence ratio F(max-min)/F0 entry was “inactive”. Turning to `FC(F)Oc1ccc(NC(=S)NCc2ccco2)cc1Cl`, the fluorescence ratio F(max-min)/F0 result was “inactive”. Consider `Cc1ccc(CS(=O)(=O)c2ncc(Cl)c(C(=O)Nc3nnc(C)s3)n2)cc1`, for which the fluorescence ratio F(max-min)/F0 result is “inactive”.

Take `O=C(CC(O)(C(F)(F)F)C(F)(F)F)Nc1ccc(Cl)c(Cl)c1`: the fluorescence ratio F(max-min)/F0 was 45.3 (active). `O=C(c1cccc(S(=O)(=O)Nc2ccccc2Cl)c1)N1CCN(C(=O)c2ccco2)CC1`: the fluorescence ratio F(max-min)/F0 result was “inactive”. The result for `CCCCCCCCCCOC(=O)Cn1c(COc2ccc(C)cc2)[n+](C)c2ccccc21` reads “inactive”; that for `COc1ccccc1N(CC(=O)N1CCCCC1)S(=O)(=O)c1ccccc1`, 78.4 (active); that for `CCN(CC)c1ccc2oc(=O)c(C)nc2c1`, “inactive”. Then `C=CCNC(=O)c1cc(-c2ccccc2O)on1`, with “inactive”. Regarding `CCOC1CCCCC1NS(=O)(=O)c1ccc(Cl)cc1` (configuration not stated), the fluorescence ratio F(max-min)/F0 entry was “inactive”. The result for `COCc1nnc(NC(=O)c2ccc3c(c2)OCO3)s1` reads “inactive”; that for `CCOC(=O)CNC(=O)CSc1nc2cccnc2n1CC`, “inactive”. For the compound `Cc1c(C(=O)N2CCCc3ccccc32)sc2nc(-c3ccccc3)cn12`, the fluorescence ratio F(max-min)/F0 entry was “inactive”. Then `CCC(C)c1ccccc1N1CC(C(=O)N2CCN(S(=O)(=O)c3ccc(F)cc3)CC2)CC1=O` (configuration not stated), with “inactive”; and `Cc1nn(-c2ccccc2)c2c1C(c1ccc(F)cc1)C(C#N)=C(N)O2` (configuration not stated), with “inactive”; and `O=c1cc(CSc2ccccn2)nc(N2CCN(c3ccccc3)CC2)[nH]1`, with “inactive”. As for `CC(Oc1ccc(F)cc1)C(=O)Nc1ccccc1C(=O)NC1CC1` (configuration not stated), the fluorescence ratio F(max-min)/F0 entry is “inactive”. The result for `Cc1occc1C(=O)Nc1nnc(-c2ccncc2)s1` reads “inactive”; that for `Cc1ccc(-c2nn(C(C)(C)C)c3ncnc(N)c23)cc1`, “inactive”. `COCCCNC(=O)C1CCN(c2ccc(N3CCOCC3)nn2)CC1`: the fluorescence ratio F(max-min)/F0 result is “inactive”. The result for `Cc1ccc(N/C(N)=N/c2nc(C(F)(F)F)cc(C(F)(F)F)n2)cc1` reads “inactive”. Then `CCOC(=O)c1c(NC(=O)CSc2cn(CC)c3ccccc23)sc2c1CCC2`, with “inactive”; and `CCOC(=O)C1=C(O)/C(=C/c2cc(C)n(-c3ccccc3)c2C)N=C1C`, with “inactive”. `Cc1cc(=O)oc2cc(NC(=O)C3CC(=O)N(Cc4ccccc4)C3)ccc12` (configuration not stated): the fluorescence ratio F(max-min)/F0 result was “inactive”. Take `CCCc1cc(=S)n2c([nH]c3ccccc32)c1C#N`: the fluorescence ratio F(max-min)/F0 was 71.7 (active). The result for `Cc1cccc(Cn2cnc3c(N)c(C)c(C)cc32)c1` reads “inactive”. The result for `CCN(c1cccc(C)c1)S(=O)(=O)c1ccc(-c2coc(C)n2)cc1` reads “inactive”.

Take `Cc1ccnc(NC(=O)C(C)N2C(=O)c3ccccc3C2=O)c1` (configuration not stated): the fluorescence ratio F(max-min)/F0 entry is “inactive”. With `COCCNC(=O)C1CCN(S(=O)(=O)c2ccc3c(c2)OCCO3)CC1`, the fluorescence ratio F(max-min)/F0 result is “inactive”. Then `O=C(Nc1ccc(Br)cc1F)C1CC(=O)N(C2CCCCC2)C1` (configuration not stated), with “inactive”; and `O=C(COC(=O)c1ccc(NS(=O)(=O)c2cccs2)cc1O)Nc1ccc(F)cc1`, with “inactive”; and `Brc1ccccc1C1Nc2cccc3cccc(c23)N1`, with “inactive”. Then `O=C1C(=O)N(CC2COc3ccccc3O2)c2ccccc21` (configuration not stated), with 64.3 (active). Take `O=C(CSc1ncccn1)NC(=O)NCc1ccccc1`: the fluorescence ratio F(max-min)/F0 entry was “inactive”. Regarding `CCOc1ccc(C2=CC(c3ccccc3)n3ncnc3N2)cc1` (configuration not stated), the fluorescence ratio F(max-min)/F0 result is “inactive”. The result for `COc1ccc(C(=O)CSc2n[nH]c(N)n2)cc1` reads “inactive”; that for `Cc1nc2ccccc2cc1OCc1ccc(F)cc1`, 45.3 (active); that for `COc1ccc(OC)c(C(=O)c2ccc(Cl)cc2)c1`, “inactive”.

For `Cc1ccc(S(=O)(=O)N(C)c2nc3ccccc3n3c(C(C)C)nnc23)cc1`, the fluorescence ratio F(max-min)/F0 result was “inactive”. On to `CN(C)CCn1c(=S)[nH]c2ccc(Cl)cc2c1=O`, for which the fluorescence ratio F(max-min)/F0 entry is “inactive”. Consider `COc1ccc(C(=O)NC2CCCc3c2cnn3-c2cccc(C)c2C)c(OC)n1` (configuration not stated), for which the fluorescence ratio F(max-min)/F0 entry was “inactive”. `Cc1ccc(-n2cnc3ncnc(-c4ccccc4)c32)cc1`: the fluorescence ratio F(max-min)/F0 result is “inactive”.

Consider `Cc1nn(C(=O)c2ccoc2C)c(N)c1-c1ccccc1`, for which the fluorescence ratio F(max-min)/F0 entry was “inactive”. As for `O=C(CCN1CCc2ccccc2C(O)(c2ccccc2)C1)c1ccc2c(c1)OCCO2` (configuration not stated), the fluorescence ratio F(max-min)/F0 entry was “inactive”. As for `N#CC1=C(N)Oc2c(sc3ccccc23)C1c1ccco1` (configuration not stated), the fluorescence ratio F(max-min)/F0 result is “inactive”. As for `CCOc1ccc2nc(/N=C/c3nc(-c4ccccc4)oc3O)sc2c1`, the fluorescence ratio F(max-min)/F0 was 114 (active). For the compound `Fc1cccc(Cl)c1COc1ccc(-c2nnco2)cc1`, the fluorescence ratio F(max-min)/F0 entry was “inactive”.

For `CC(C)NC(=S)Nc1cccc2cnccc12`, the fluorescence ratio F(max-min)/F0 result is “inactive”. Then `COc1ccc(Nc2nc(-c3cccnc3)nc3ccccc23)cn1`, with “inactive”.

As to `Fc1ccc2[nH]c3c(N4CCSCC4)ncnc3c2c1`, the fluorescence ratio F(max-min)/F0 is 51.9 (active). Regarding `CCOc1cc(-c2conc2N)cc(OCC)c1OCC`, the fluorescence ratio F(max-min)/F0 entry is “inactive”. With `O=C(Nc1ccccc1)c1nnsc1S(=O)(=O)c1ccc(Cl)cc1`, the fluorescence ratio F(max-min)/F0 result was “inactive”. `S=C(NCc1ccc(Cl)cc1)NC12CC3CC(CC(C3)C1)C2`: the fluorescence ratio F(max-min)/F0 entry was “inactive”. Consider `COc1ccc(C(=O)NC(=S)NNC(=O)CCc2ccccc2)cc1`, for which the fluorescence ratio F(max-min)/F0 is 101 (active).

In the case of `COc1ccc(C2SCCN2S(=O)(=O)c2ccccc2)cc1OC` (configuration not stated), the fluorescence ratio F(max-min)/F0 result was “inactive”.

As to `CC(Oc1ccc2ccccc2c1)C(=O)NNC(=S)NC(=O)c1ccco1` (configuration not stated), the fluorescence ratio F(max-min)/F0 entry was “inactive”. The result for `O=C(Cc1ccccn1)c1ccc(O)cc1O` reads “inactive”; that for `C=CCSc1nc(Cc2ccc(Cl)cc2)nc2ccccc12`, “inactive”. Then `CCc1ccc(N(CC(=O)Nc2sc3c(c2C(=O)OC)CCCC3)S(C)(=O)=O)cc1`, with “inactive”.

The values above are taken from PubChem BioAssay AID624115 (Johns Hopkins Ion Channel Center, 2012).
